# Test results taken from the antibiotic and cytotoxicity screens of Wong et al. (2023).
# In all, about 39,000 compounds went through this assay and about 3,300 (8.5%) were called active. The full list was thinned out, with actives kept by preference.
# Test system: HepG2
# Experiment: cytotoxicity call (relative viability < 0.9)
# Settings: 10 µM
row,SMILES,cytotoxicity call
1,COc1ccc(S(=O)(=O)N(C)C[C@@H]2Oc3ccc(NS(=O)(=O)c4ccccc4)cc3CC(=O)N([C@@H](C)CO)C[C@H]2C)cc1,active
2,Cc1cc(=O)n(CCO)c(=O)[nH]1,inactive
3,N[C@H]1CCC[C@@H]1Cc1ccc(F)cc1,inactive
4,O=C(C[C@@H]1CC=CCC[C@H](Cc2ccc(F)cc2)C(=O)OC[C@@H](Cc2c[nH]c3ccccc23)NC1=O)N[C@@H](CO)Cc1ccccc1,inactive
5,C=CC(C1=CC(=O)C=CC1=O)c1ccccc1 (stereo not drawn),active
6,CN1CCN(C(=O)C[C@@H]2C=C[C@@H](NC(=O)c3ccc4c(c3)OCO4)[C@H](CO)O2)CC1,inactive
7,CC(C)C[C@H](N)C(=O)O,inactive
8,CC[C@H](C)[C@H]1O[C@]2(C=C[C@@H]1C)C[C@@H]1C[C@@H](C/C=C(\C)[C@@H](O[C@H]3C[C@H](OC)[C@@H](O[C@H]4C[C@H](OC)[C@@H](NC(C)=O)[C@H](C)O4)[C@H](C)O3)[C@@H](C)/C=C/C=C3\CO[C@@H]4[C@H](O)C(C)=C[C@@H](C(=O)O1)[C@]34O)O2,active
9,C[C@@H]1CN([C@@H](C)CO)C(=O)c2cc(-c3cncnc3)cnc2O[C@@H]1CN(C)C(=O)Nc1ccc2c(c1)OCO2,inactive
10,C[C@@H]1CN([C@@H](C)CO)C(=O)CCCn2cc(nn2)CO[C@H]1CN(C)S(=O)(=O)c1ccc2c(c1)OCCCO2,inactive
11,COc1cc([C@@H]2c3cc4c(cc3[C@@H](O[C@@H]3O[C@@H]5CO[C@@H](C)O[C@H]5[C@H](O)[C@H]3O)[C@@H]3COC(=O)[C@@H]23)OCO4)cc(OC)c1O,inactive
12,Cc1noc(C)c1NC(=O)N(C)C[C@@H]1OCCCC[C@@H](C)Oc2ccc(NC(=O)Nc3ccc(C(F)(F)F)cc3)cc2C(=O)N([C@H](C)CO)C[C@@H]1C,inactive
13,C[C@H]1CN([C@@H](C)CO)C(=O)c2ccccc2-c2ccccc2CO[C@H]1CN(C)C(=O)Nc1cccc(F)c1,inactive
14,C[C@@H]1CCCCO[C@H](CN(C)CC2CCCCC2)[C@H](C)CN([C@@H](C)CO)C(=O)c2cc(NC(=O)Nc3cccc4ccccc34)ccc2O1,active
15,C[C@@H]1CN([C@H](C)CO)S(=O)(=O)c2ccc(C#Cc3ccccc3F)cc2O[C@@H]1CN(C)CC1CCOCC1,inactive
16,COc1ccccc1S(=O)(=O)N(C)C[C@@H]1OCc2cn(nn2)CCCC(=O)N([C@H](C)CO)C[C@H]1C,inactive
17,C[C@@H]1CN([C@H](C)CO)C(=O)c2ccccc2-c2ccccc2CO[C@H]1CN(C)C(=O)c1cc(Cl)cc(Cl)c1,inactive
18,CCSC(=O)NC1CCCCC1,inactive
19,COc1ccc(S(=O)(=O)Nc2ccc3c(c2)C(=O)N([C@@H](C)CO)C[C@H](C)[C@@H](CN(C)C(=O)Nc2ccc(C(F)(F)F)cc2)OCCCC[C@@H](C)O3)cc1,active
20,CNCc1nc(C)no1,inactive

row,SMILES,cytotoxicity call
1,COc1ccc(CN(C)C[C@H]2Oc3c(NC(=O)c4cc(C)nn4C)cccc3C(=O)N([C@@H](C)CO)C[C@@H]2C)cc1,inactive
2,COc1ccc(S(=O)(=O)N(C)C[C@@H]2Oc3ccc(NC(=O)Cc4ccccc4)cc3CC(=O)N([C@H](C)CO)C[C@H]2C)cc1,inactive
3,Cc1noc(C)c1NC(=O)N(C)C[C@@H]1Oc2cc(C#CCN(C)C)ccc2S(=O)(=O)N([C@@H](C)CO)C[C@@H]1C,inactive
4,C[C@@H]1CCCCO[C@@H](CN(C)C(=O)NC2CCCCC2)[C@@H](C)CN([C@H](C)CO)C(=O)c2cc(NC(=O)Nc3ccc(F)cc3)ccc2O1,inactive
5,C[C@@H]1CCCCO[C@H](CN(C)C(=O)CCCN(C)C)[C@@H](C)CN([C@@H](C)CO)C(=O)c2cc(N(C)C)ccc2O1,inactive
6,CC(C)N1CC[C@H](CN(C)Cc2ccc(Oc3ccccc3)cc2)Oc2c(NC(=O)c3ccncc3)cccc2C1=O,inactive
7,CCC(=O)N[C@H]1CC[C@H](CC(=O)OC)O[C@@H]1CO,inactive
8,Cc1ccc2sc(N(CCCN(C)C)C(=O)c3ccc(S(=O)(=O)N(C)Cc4ccccc4)cc3)nc2c1C,active
9,C[C@H](CO)N1C[C@H](C)[C@@H](CN(C)Cc2ccncc2)OCCCC[C@H](C)Oc2ccc(NS(=O)(=O)c3ccc(Cl)cc3)cc2C1=O,inactive
10,C[C@H](CO)N1C[C@H](C)[C@@H](CN(C)Cc2ccc(Oc3ccccc3)cc2)Oc2ccc(NS(=O)(=O)c3ccc(F)cc3)cc2CC1=O,inactive
11,C[C@H](CO)N1C[C@H](C)[C@@H](CN(C)C(=O)Nc2ccc(C(F)(F)F)cc2)OCCCC[C@H](C)Oc2ccc(NS(=O)(=O)c3cn(C)cn3)cc2C1=O,inactive
12,C[C@@H]1CCCCO[C@H](CN(C)C(=O)C2CCCCC2)[C@@H](C)CN([C@H](C)CO)C(=O)c2cc(NC(=O)Nc3ccc(F)cc3)ccc2O1,inactive
13,C[C@@H]1CN([C@H](C)CO)C(=O)c2cc(NC(=O)Cc3ccccc3)ccc2O[C@@H]1CN(C)C(=O)Nc1cccc2ccccc12,inactive
14,C[C@H](CO)N1C[C@H](C)[C@H](CN(C)C(=O)NC2CCCCC2)OCCCC[C@H](C)Oc2ccc(NC(=O)Nc3ccc(F)cc3)cc2C1=O,inactive
15,O=C(C[C@@H]1CC[C@@H](NC(=O)CN2CCOCC2)[C@@H](CO)O1)NC1CCC1,inactive
16,Cc1ccc(S(=O)(=O)Nc2ccc3c(c2)C(=O)N([C@@H](C)CO)C[C@@H](C)[C@@H](CN(C)Cc2ccc(-c4ccccc4)cc2)O3)cc1,active
17,C[C@H]1O[C@@H](O[C@H]2[C@@H](O)C[C@H](O[C@H]3[C@@H](O)C[C@H](O[C@H]4CC[C@@]5(C)[C@H](CC[C@@H]6[C@@H]5C[C@@H](O)[C@@]5(C)[C@@H](C7=CC(=O)OC7)CC[C@]65O)C4)O[C@@H]3C)O[C@@H]2C)C[C@H](O)[C@@H]1O,active
18,C[C@H](CO)N1C[C@H](C)[C@H](CN(C)C(=O)Nc2ccccc2)Oc2ccc(NC(=O)CCN3CCOCC3)cc2C1=O,inactive
19,CC[C@H]1OC(=O)C[C@@H](O)[C@H](C)[C@@H](O[C@@H]2O[C@H](C)[C@@H](O)[C@H](N(C)C)[C@H]2O)[C@@H](CCN2C[C@H](C)C[C@H](C)C2)C[C@@H](C)C(=O)/C=C/C(C)=C/[C@@H]1CO[C@@H]1O[C@H](C)[C@@H](O)[C@@H](OC)[C@H]1OC,inactive
20,CN1C[C@@H](O)COC[C@H]2O[C@@H](CC(=O)N3CCN(c4ccccc4)CC3)CC[C@@H]21,inactive

row,SMILES,cytotoxicity call
1,C[C@H](CO)N1C[C@H](C)[C@H](CN(C)S(=O)(=O)c2ccc(-c3ccccc3)cc2)OCc2cn(nn2)CCCC1=O,inactive
2,C=C[C@](C)(O)CCC[C@H](C)CCC[C@H](C)CCCC(C)C,inactive
3,C[C@@H]1CCCCO[C@H](CN(C)C(=O)Nc2cccc3ccccc23)[C@H](C)CN([C@@H](C)CO)C(=O)c2cc(NC(=O)NC3CCCCC3)ccc2O1,active
4,O=c1oc2c(O)c(O)cc3c(=O)oc4c(O)c(O)cc1c4c23,active
5,C=c1cc(C)ccc1=C1NN=C(NC(=O)CC)O1,inactive
6,C[C@@H]1CN([C@@H](C)CO)C(=O)c2cc(NC(=O)Nc3ccc(C(F)(F)F)cc3)ccc2O[C@H]1CN(C)Cc1ccc(Oc2ccccc2)cc1,active
7,COc1cccc(OC)c1C(=O)NN,inactive
8,O=C(C[C@@H]1C[C@H]2c3cc(NC(=O)Cc4ccncc4)ccc3O[C@H]2[C@H](CO)O1)NCCN1CCCCC1,inactive
9,Cc1ccc(S(=O)(=O)Nc2ccc3c(c2)C(=O)N([C@@H](C)CO)C[C@H](C)[C@H](CN(C)C(=O)Cc2ccccc2)OCCCC[C@@H](C)O3)cc1,inactive
10,COC(=O)[C@@H]1C[C@H](C#N)N[C@@H]1c1ccccn1,inactive
11,Cc1ccc(S(=O)(=O)Nc2ccc3c(c2)C(=O)N([C@@H](C)CO)C[C@H](C)[C@H](CN(C)C(=O)Nc2cccc4ccccc24)O3)cc1,inactive
12,C[C@H](CO)N1C[C@H](C)[C@@H](CN(C)S(=O)(=O)c2cn(C)cn2)Oc2ccc(NC(=O)C3CC3)cc2CC1=O,inactive
13,C[C@H](CO)N1C[C@H](C)[C@H](CN(C)C(=O)Nc2cccc3ccccc23)Oc2ccc(NC(=O)Cn3cnnn3)cc2CC1=O,inactive
14,C[C@H]1CN([C@@H](C)CO)C(=O)c2c(c3ccccc3n2C)-c2ccccc2CO[C@@H]1CN(C)Cc1ccc(C(F)(F)F)cc1,inactive
15,C[C@H](CO)N1C[C@H](C)[C@@H](CN(C)C(=O)Nc2cccc3ccccc23)OCCCC[C@H](C)Oc2ccc(NS(=O)(=O)c3cn(C)cn3)cc2C1=O,inactive
16,C[C@H](CO)N1C[C@H](C)[C@H](CN(C)C(=O)Nc2ccccc2)Oc2ncc(-c3cccc(C(F)(F)F)c3)cc2C1=O,inactive
17,C[C@H]1CN([C@@H](C)CO)C(=O)c2cccc(NC(=O)C3CCOCC3)c2O[C@H]1CN(C)Cc1ccc(-c2ccccc2)cc1,inactive
18,C[C@H]1CN([C@@H](C)CO)C(=O)c2cc(NC(=O)CCN3CCOCC3)ccc2O[C@H]1CN(C)Cc1ccccc1,inactive
